Compound activity from PubChem BioAssay.
Shown are actives, neighbours in structure and some others; about 19% of the full set was active somewhere.
TDP1 cell noCPT: qHTS for Inhibitors of human tyrosyl-DNA phosphodiesterase 1 (TDP1): qHTS in cells in absence of CPT; DT40 Tdp1-/- hTDP1 cells, no CPT, ATP luminescence, 48 h; Potency, µM (top dose mostly 46.2 µM), for inactives: top-dose activity change, negative = growth inhibition, hits mostly inhibitors; 420,000 tested, 15% active; note: potency is the fitted concentration of half-maximal effect; nearly all actives have a fitted effect of over 55% in size
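A cellular qHTS used chicken DT40 cells lacking endogenous Tdp1 but carrying stably transfected human TDP1. Compounds were applied without camptothecin, and cell growth kinetics were judged by ATP-dependent luminescence after ≥48 hr.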
DT40 TDP1 CPT: growth inhibition of DT40 Tdp1-/-;hTDP1 cells with camptothecin (screen for TDP1 inhibitors); AID 686979; Potency, µM (highest dose often 46.2 µM), for inactives: at the top dose activity change, negative = growth inhibition, hits mostly inhibitors; chicken DT40 Tdp1-/-;hTDP1 cells + 20 nM CPT, ATP luminescence, 48 h; 420,000 tested, 12% active; note: potency is the fitted concentration of half-maximal effect; nearly all actives have a fitted effect of over 55% in size
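Cell growth measured by CellTiter-Glo luminescence after a minimum 48 h, 37 C compound exposure with 20 nM CPT in Tdp1-knockout DT40 cells stably expressing hTDP1, seeded 400/well; qHTS titration format.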
IL-1B inflam inh: inhibitors of inflammasome signaling (IL-1 beta secretion). activity change, % at 57.5 µM. THP-1 LPS/ATP IL-1B secretion, AlphaLISA, 16 h; stronger effect = lower value. 360,000 tested, 4.7% active; in the data active = activity change below about -50%; inconclusive = mostly about -30% to -49%
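THP-1 cells pretreated 1 hr with compounds (up to 57.5 uM final), then stimulated with LPS (250 ng/mL final) plus ATP (1.25 mM final); secreted IL-1B measured by AlphaLISA after 16 hr, decreased signal indicating inhibition.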
HT1080-NT tox: kills 2HG-producing HT-1080-NT fibrosarcoma cells. HT-1080-NT fibrosarcoma viability, CellTiter-Glo ATP luminescence, 48 h. Potency, µM (highest dose often 46.1 µM), for inactives: at the highest dose activity, negative = less viability, usual class: cytotoxic. 360,000 tested, 1.6% active. AID 686970;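 note: NT is the 2HG producing partner of a matched IDH1 knockdown line; potency is the fitted concentration of half-maximal effect; 0% = DMSO-treated cells and -100% = media-only wells without cells; nearly all actives have a fitted effect of over 55% in size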
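Read-out is CellTiter-Glo luminescence after 10 minutes at room temperature, following 48 hours' compound treatment of HT-1080-NT cells (750 cells/well, RPMI, 5% FBS, 37 degrees C).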
HT1080 IDH1KD tx: toxicity to HT-1080 IDH1 knockdown cells (counter line); HT-1080 IDH1 knockdown viability, ATP luminescence, 48 h; Potency, µM (doses to about 46.1 µM), without a hit: at the top dose activity, negative = toxicity, usual class: cytotoxic; 360,000 tested, 2% active;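 note: potency is the fitted concentration of half-maximal effect; 0% = DMSO wells and -100% = cell-free medium wells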
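Knockdown cells (IDH1KD HT-1080) received compounds 2 h after plating at 750 cells/well and were kept 48 h at 37 °C in 5% FBS RPMI. A CellTiter-Glo luminescence read gave % activity for curve fitting.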
ELG1 DNA repair: inhibitors of ELG1-dependent DNA repair in HEK293T cells; 330,000 tested, 2.3% active; AID 504467; Potency, µM (doses to about 46.1 µM), for the others: top-dose activity change, negative = inhibition, actives largely listed as inhibitors; HEK293T ELG1-luciferase reporter, luminescence, 16 h; DNA damage induced by 5-fluorouridine; note: potency is the fitted concentration of half-maximal effect; nearly all actives have a fitted effect of over 55% in size
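Overnight (16 hr) co-exposure of 2,000 cells/well to 5-fluorouridine and compound at 37 °C preceded detection. Luciferase was quantified via ONE-Glo luminescence; loss of signal denotes inhibition.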
* hit, by the source's call; i = inactive; ? = inconclusive; . = no result given; ! = repeats disagree; [ ] = another dose, or the depositor's remark. Unless noted, calls come from the whole dose curve; as a rule, active = well fitted curve in the direction sought with a large enough effect; inconclusive = small, poorly fitted or top-dose-only effect, or another doubt; inactive = no such curve, though single readings can be large; an effect the other way counts as inactive or inconclusive. Unless noted, % is set by controls: 0 for no effect and ±100 for the full control effect.

SMILES | TDP1 cell noCPT | DT40 TDP1 CPT | IL-1B inflam inh | HT1080-NT tox | HT1080 IDH1KD tx | ELG1 DNA repair
COc1ccc(S(=O)(=O)Cc2ccc(C(=O)N3CCN(c4ccccc4)CC3)o2)cc1 | -26% | -28% | 4 | 8% | -4% | ?
Cc1ccc(S(=O)(=O)NCCc2cc3ccc(C)cc3[nH]c2=O)cc1 | -26% | -23% | 20 | 4% | -11% | -7%
Cn1c(=O)c2c(ncn2CC(=O)Nc2cc(S(=O)(=O)N3CCCCC3)ccc2O)n(C)c1=O | -2% | 1% | 14 | 3% | 16% | 1%
COc1cc(NC(=O)c2cnn(-c3cccc(F)c3)c2C2CCNCC2)cc(OC)c1OC | -1% | 1% | . | . | . | .
Cc1ccc(S(=O)(=O)N2[C@H](CC(=O)c3cccc4ccccc34)OC[C@@H]2C(C)C)cc1 | ? | ? | -5 | -2% | -2% | .
CCCN1C(=O)c2cc(C(=O)Nc3cccc(C(C)=O)c3)ccc2C1Nc1cccc(C(C)=O)c1 (configuration not stated) | 15µM* | 8.2µM* | 0 | ? | -1% | 16µM*
CCOCCCNC(=O)c1c(NC(=O)c2cc(=O)c3ccccc3o2)sc2c1CCC2 | -15% | -13% | . | . | . | .
CN(C)c1ccc(N=Nc2ccccc2C(=O)OCC(=O)N(C)C2CCCCC2)cc1 | -14% | 7% | -5 | 24% | 22% | -17%
CCn1cc(CN2CCCC(CO)(Cc3ccc(F)cc3)C2)c2ccccc21 (configuration not stated) | ? | ? | -65* | ? | 18µM* | -5%
O=C(O)c1ccc(-c2nc(-c3cccc(C(F)(F)F)c3)cs2)cc1 | -7% | ? | 132 | 9% | -2% | ?
O=C(Nc1cccc([N+](=O)[O-])c1)N1CCCCCC1 | 12% | 17% | -9 | -6% | -2% | ?
CC(C)(C)Cc1c(-c2ccc(Cl)cc2)nc2ccc(Br)cn12 | ? | ? | 39 | ? | -22% | .
Cc1cc(C=O)c(O)cc1O | -15% | -13% | 28 | 0% | 0% | -11%
CCCn1nc(C(=O)Nc2ccc(-n3cnnn3)cc2)c2ccccc2c1=O | 12µM* | ? | -14 | 3% | 14% | -7%
OCCNc1ncnc2c1nnn2Cc1ccccc1Cl | -15% | -7% | -5 | -5% | -6% | .
COc1ccc(C(CNC(=O)c2ccc(-c3ccccc3)cc2)N(C)C)cc1OC (configuration not stated) | ? | ? | ? | 18µM* | 21µM* | -1%
COC(=O)CN1C(=O)CSc2ccc(S(=O)(=O)Nc3cccc(Cl)c3C)cc21 | ? | -3% | . | . | . | .
COc1ccc2[nH]cc(CCNC(=O)/C=C/[C@H]3O[C@@H](n4cc(C)c(=O)[nH]c4=O)C[C@@H]3O)c2c1 | 9% | 0% | -20 | 16% | 15% | .
Cc1ccc(NC(=S)N(C)Cc2cn(C)c3ccccc23)cc1 | ? | 16µM* | 5 | -18% | ? | 2%
CCCCc1cc(=O)oc2cc(OCC(=O)NCCN3CCOCC3)c(Cl)cc12 | 18µM* | 13µM* | -13 | -12% | -6% | 3%
C[C@H](CO)N1C[C@H](C)[C@@H](CN(C)C(=O)c2ccc(F)cc2)Oc2cc(Br)ccc2S1(=O)=O | 13µM* | 26µM* | 17 | -7% | -20% | .
CCCCCCCCCCCCCCCCCCCCCC(=O)Nc1ccn([C@@H]2O[C@H](CO)[C@@H](O)[C@@H]2O)c(=O)n1 | 3.3µM* | 2.7µM* | . | . | . | .
O=C(Cn1nc([N+](=O)[O-])nc1Br)NC(c1ccccc1)c1ccccc1 | 16µM* | 21µM* | ? | 5% | 3% | 3%
CCOc1ccc(NC(=O)c2cnc(N3CCCCC3)c3ccccc23)cc1 | 13µM* | 21µM* | . | . | . | .
O=C(/C=C/c1ccc(-c2ccccc2)o1)c1ccccc1 | ? | ? | -99* | 2% | -3% | ?
SMILES | TDP1 cell noCPT | DT40 TDP1 CPT | IL-1B inflam inh | HT1080-NT tox | HT1080 IDH1KD tx | ELG1 DNA repair
CCCCN(CCCC)C(=O)/C=C/c1cccc([N+](=O)[O-])c1 | 16µM* | ? | ? | 5% | 0% | -24%
CCOC(=O)N1CCN(C(=O)C[C@@H]2C[C@@]3(C(=O)OCC)CCC=C3N(Cc3ccc4c(c3)OCO4)C2=O)CC1 | ? | -28% | 6 | ? | ? | .
CCOCC(=O)Nc1cc([N+](=O)[O-])ccc1OC | 0% | 4% | 21 | 17% | -12% | -4%
COC(=O)[C@]12CCCCC=C1N(Cc1ccccc1)C(=O)[C@H](CC(=O)NCc1ccccc1)C2 | ? | ? | -26 | -4% | ? | .
COc1ccc(-c2coc3ccc(OC4OC(COC(C)=O)C(OC(C)=O)C(OC(C)=O)C4OC(C)=O)cc3c2=O)cc1 (configuration not stated) | 1.1µM* | 2.7µM* | . | . | . | .
COc1ccccc1NC(=O)CSc1nnc(-c2nonc2NC(C)=O)n1-c1ccccc1 | 23µM* | ? | . | . | . | .
O=C(CCS(=O)(=O)c1cc(Br)cc2c1N(C(=O)C1CC1)CC2)N1CCN(c2cccc(C(F)(F)F)c2)CC1 | 18µM* | 16µM* | . | . | . | .
O=C(COc1ccc([N+](=O)[O-])cc1)NNC(=O)Nc1cccc(F)c1 | -19% | -10% | 6 | -12% | -18% | 0%
COc1cc(NC(C)CCCN)c2nc(C)ccc2c1Oc1ccc(F)cc1 (configuration not stated) | 10µM* | 26µM* | -17 | -10% | -29% | .
O=[N+]([O-])c1ccc(N/N=C/c2sc(N3CCOCC3)nc2-c2ccccc2)c(S(=O)(=O)Nc2ccc(Cl)cc2)c1 | 1µM* | 1.6µM* | ? | 11% | 4% | ?
Cc1cnc(C(=O)OCC(=O)c2c(N)n(CC(C)C)c(=O)n(C)c2=O)cn1 | ? | -26% | 24 | -6% | -5% | -15%
CC(C)CN(CC(C)C)c1ccc(/C=C/c2nc3ccccc3s2)cc1 | 3.5µM* | 5µM* | . | . | . | .
C=CCOc1ccc(C=CC(=O)c2c(O)c(OC)c(OC)c(OC)c2OC)cc1 | 16µM* | 16µM* | -102* | -17% | -19% | .
COc1ccc2sc(N(CCN(C)C)C(=O)c3ccc4ccccc4c3)nc2c1 | ? | -25% | -7 | 4% | -3% | 3%
CC(=O)c1ccc(N2CCN(C(=O)c3c(-c4ccccc4Cl)noc3C)CC2)cc1 | ? | ? | 3 | 12% | 12% | -16%
COc1ccc(-n2nc(C(=O)NCC(=O)N3CCN(Cc4ccccc4)CC3)c3ccccc3c2=O)cc1 | ? | 23µM* | ? | 4% | 2% | ?
Cc1cc(NC(=O)CN2C(=O)N(C)C3(CCCCC3)C2=O)ccc1Br | 7% | -30% | -5 | -18% | -11% | -1%
CCOc1ccc(NC(=O)CN(C)C(=O)c2ccc(C)o2)cc1OCC | -13% | 16% | 11 | 18% | 24% | 2%
